Article PMC5540273 (PLoS ONE, 2017)

Columns and labels:
[1] = test system: CSNK1G1
[2] = test system: DAPK1
[3] = test system: DAPK2
[4] = test system: T1, DCAMKL2
T1 construct: gene DCLK2
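Note: kd values determined as follow-up on hits from a single-replicate KINOMEscan panel screen.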

For `c1ccc(-c2ccnc3[nH]ccc23)cc1` [SB-693578], which Kd [1] is on record?
The Kd was greater than 10 µM.

How did the Kd [1] turn out when `COc1cccc(C2=C(Nc3cc(Cl)c(O)c(Cl)c3)C(=O)NC2=O)c1` [SB-390767] was run?
The Kd was greater than 10 µM.

Which Kd [2] does the source give for `NS(=O)(=O)c1cccc(N/C=C2\C(=O)Nc3ccc(S(=O)(=O)Cc4c(Cl)cccc4Cl)cc32)c1` [GSK398099] here?
The Kd was greater than 10 µM.

`Cn1cnc2c(N)ncnc21` [SKF-97623] was tested. Which Kd [2] did it give?
Its Kd is greater than 10 µM.

How did the Kd [3] turn out when `Cc1nccc(-c2c(-c3ccc(F)cc3)ncn2CCCN2CCOCC2)n1.Cl` [SB-282975] was run?
Its Kd is greater than 10 µM.

Which Kd [4] does the source give for `CC(=O)c1c(C)c2cnc(Nc3ccn(C)n3)nc2n(C2CCCC2)c1=O` here?
The Kd was greater than 10 µM.
